In PubChem BioAssay (Tox21) one finds Potency, outcome and activity change, positive = activation data, which are given here for seven molecules.

The nature of assay [1]: qHTS assay to identify small molecule antagonists of the estrogen related receptor (ERR) signaling pathway from Tox21 library - cell viability counter screen (AID 1224834). Note: nearly all actives have a fitted effect of over 30% in size. An outline of the steps:
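Viability readout (CellTiter-Fluor fluorescence, 30 min at 37 C) multiplexed with the ERR assay; cells treated 17.5 h at 37 C with compounds delivered in DMSO.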
A general note: In qHTS, concentration-response curves come from the screen itself.

The target of assay [2] is Luciferin 4-monooxygenase (Photinus pyralis) (UniProt P08659). As to the kind of experiment: qHTS assay to identify small molecule inhibitors of firefly luciferase (AID 1224835). Note: nearly all actives have a fitted effect of over 25% in size. An outline of the steps: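 Quantitative HTS format; KM concentrations of both substrates. Purified P. pyralis FLuc activity quantified from luminescence images.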
Sequence of Luciferin 4-monooxygenase (Photinus pyralis) (P08659 whole entry, looked up): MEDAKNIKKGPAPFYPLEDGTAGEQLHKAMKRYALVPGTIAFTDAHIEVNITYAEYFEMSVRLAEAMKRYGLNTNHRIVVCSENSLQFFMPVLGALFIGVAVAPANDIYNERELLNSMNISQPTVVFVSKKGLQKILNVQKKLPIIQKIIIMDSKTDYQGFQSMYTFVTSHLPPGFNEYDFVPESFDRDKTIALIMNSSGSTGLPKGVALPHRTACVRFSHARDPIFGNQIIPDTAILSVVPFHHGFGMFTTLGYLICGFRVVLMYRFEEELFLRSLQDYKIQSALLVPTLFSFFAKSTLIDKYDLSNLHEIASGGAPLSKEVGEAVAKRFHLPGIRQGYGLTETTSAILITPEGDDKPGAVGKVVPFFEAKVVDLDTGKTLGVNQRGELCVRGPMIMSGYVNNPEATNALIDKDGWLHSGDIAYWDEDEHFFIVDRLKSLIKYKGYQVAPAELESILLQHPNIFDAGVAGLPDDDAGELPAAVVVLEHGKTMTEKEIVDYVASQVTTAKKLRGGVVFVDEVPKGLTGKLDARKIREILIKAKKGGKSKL
Assay [3] in a line: qHTS assay to identify small molecule agonists of the constitutive androstane receptor (CAR) signaling pathway - cell viability counter screen (AID 1224836). Note: nearly all actives have a fitted effect of over 45% in size. The essentials:
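Multiplexed viability check: HepG2-CYP2B6-hCAR cells, 15-point compound dosing, 0.75 uM PK11195 final, 23 h at 37 C, CellTiter-Fluor fluorescence.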

Assay [4] in a line: qHTS assay to identify small molecule antagonists of the constitutive androstane receptor (CAR) signaling pathway - cell viability counter screen (AID 1224837). Note: nearly all actives have a fitted effect of over 45% in size. An outline of the steps: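 Fluorescence from CellTiter-Fluor served as the viability signal. Human hepatoma HepG2 cells stably bearing hCAR and CYP2B6-2.2kb received compound plus CITCO (50 nM final) for 23 hr.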
Assay [5] deals with Nuclear receptor subfamily 1 group I member 3 (Homo sapiens) (UniProt Q14994). As to the kind of experiment: qHTS assay to identify small molecule antagonists of the constitutive androstane receptor (CAR) signaling pathway (AID 1224838).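 Note: HepG2 cells stably expressing hCAR with CYP2B6 luciferase reporter stimulated by CITCO; nearly all actives have a fitted effect of over 40% in size.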 An outline of the steps:
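Quantitative HTS in double-stable HepG2-CYP2B6-hCAR cells. After 4 h plating, cells get compound (15 concentrations) and CITCO at 50 nM final, incubate 24 h at 37 C, then ONE-Glo luminescence is read.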

Assay [6] has the same target. The assay can be described thus: qHTS assay to identify small molecule agonists of the constitutive androstane receptor (CAR) signaling pathway (AID 1224839).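 Note: HepG2 cells stably carrying human CAR and a CYP2B6 luciferase reporter; nearly all actives have a fitted effect of over 15% in size.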 The essentials:
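Using human hepatoma HepG2 cells engineered with hCAR and a CYP2B6-2.2kb reporter, 15-concentration compound series were incubated 24 h alongside PK11195 at 0.75 uM final, with luminescence quantified afterwards.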

Assay [7] in a line: qHTS assay to identify small molecule antagonists of the estrogen related receptor signaling pathway with the pleiotropic PPARgamma coactivator (PGC) from Tox21 10K library - cell viability counter screen (AID 1224840; active = well fitted cell-killing curve with a large enough effect in the repeat runs, not every such curve was filed as active; note: nearly all actives have a fitted effect of over 40% in size). An outline of the steps:
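Compounds in DMSO, alongside positive and negative controls, were pinned onto PGC/ERR cells (2,000 per well). Exposure lasted 17.5 hours at 37 C, followed by a 30-minute CellTiter-Fluor incubation and fluorescence reading.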

Assay [8] is described as follows: qHTS assay to identify small molecule antagonists of the estrogen related receptor signaling pathway with the pleiotropic PPARgamma coactivator (PGC) from Tox21 10K library (AID 1224841; call rule not given here; note: actives are mostly falling curves and most rising ones were filed inactive; nearly all actives have a fitted effect of over 50% in size). The essentials: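 Compound exposure ran 18 hours at 37 C in PGC/ERR cells (2,000/well) that had first rested 6 hours in a 37 C/5% CO2 incubator. Luciferase activity was then detected with One-Glo after a 30-minute room-temperature step.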

The nature of assay [9]: qHTS assay to identify small molecule agonists of the estrogen related receptor signaling pathway with the pleiotropic PPARgamma coactivator (PGC) from Tox21 10K library (AID 1224842). Note: nearly all actives have a fitted effect of over 15% in size. An outline of the steps:
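PGC/ERR reporter cells (NTP line) were seeded 2,000 per well, rested 6 h at 37 C/5% CO2, then pin-dosed with compounds in DMSO for 18 h at 37 C; luciferase read by One-Glo luminescence after 30 min at room temperature.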

Assay [10] addresses Thyrotropin receptor (Homo sapiens) (UniProt P16473). The assay can be described thus: qHTS assay to identify small molecule agonists of the thyroid stimulating hormone receptor (TSHR) signaling pathway (AID 1224843; calls by dose curve; note: nearly all actives have a fitted effect of over 45% in size). An outline of the steps: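 TSHR-expressing HEK293 cells (800 per well) were exposed to compounds for 30 min at room temperature. cAMP was then detected by HTRF competition with cAMP-d2 and anti-cAMP cryptate, read after 1 h at room temperature. Fifteen concentrations, triplicate.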

Assay [11] in a line: qHTS assay to identify small molecule agonists of the hypoxia (HIF-1) signaling pathway - cell viability counter screen (AID 1224844; calls by dose curve; note: nearly all actives have a fitted effect of over 50% in size; note: potency is the fitted concentration of half-maximal effect). An outline of the steps:
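Luminescent ATP content (CellTiter-Glo, 30 min, room temperature) served as the viability measure in HRE-bla ME-180 cells exposed to compounds for 17 hrs in low-serum medium (0.5% dialyzed FBS).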

Assay [12] in a line: qHTS assay to identify small molecule agonists of the hypoxia (HIF-1) signaling pathway (AID 1224846; active = well fitted activation curve with a large enough effect in the signal ratio in the repeat runs, not every such curve was filed as active; the % refers to the signal ratio). The essentials:
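Measured by blue/green FRET after loading CCF4-AM: beta-lactamase expressed from a hypoxia response element in ME-180 cells. Test agents were delivered in DMSO and left 17 hrs; cells had been plated 5 hrs earlier in low-serum (0.5% dialyzed FBS) medium.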

Assay [13] is described as follows: qHTS assay to identify small molecule agonists of H2AX - cell viability counter screen (AID 1224847; calls by dose curve; note: top concentration of the series differs between compounds; nearly all actives have a fitted effect of over 30% in size). The essentials:
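After overnight plating of 1000 CHO-K1 cells per well, a 15-concentration compound series was applied for 3 hr at 37C. Luminescence from CellTiter-Glo, read following 30 min at room temperature, reflected cell viability.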

Assay [14] in a line: qHTS assay to identify small molecule antagonists of the estrogen related receptor (ERR) signaling pathway from Tox21 library (AID 1224848). Note: nearly all actives have a fitted effect of over 50% in size. An outline of the steps: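 Cells: ERR line, 2,000/well; 6 h preincubation 37 C/5% CO2. Cpd in DMSO via pin tool; 18 h, 37 C. ONE-Glo, 30 min RT, luminescence.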
A short description of assay [15]: qHTS assay to identify small molecule agonists of the estrogen related receptor (ERR) signaling pathway from Tox21 library (AID 1224849; calls by dose curve; note: nearly all actives have a fitted effect of over 15% in size). Particulars: ERR reporter cell line, ONE-Glo luciferase, 18 h; at 92.4 µM (top of the series) unless noted. An outline of the steps:
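We plated ERR reporter cells, waited 6 h, added compounds in DMSO by pin tool and incubated them 18 h at 37 C. ONE-Glo was then added and luminescence read after 30 min.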

Assay [16] in a line: qHTS RealTime-Glo MT Cell Viability Assay in HepG2 cells - 24 hour (AID 1224867). Note: nearly all actives have a fitted effect of over 50% in size. An outline of the steps:
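Cell number in HepG2 cultures estimated from NanoLuc luminescence generated by metabolic reduction of a prosubstrate by living cells. The homogeneous, nonlytic format allowed repeated reads at 0, 8, 16, 24, 32 and 40 h of compound exposure.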

A short description of assay [17]: A CellTox Green Cytotoxicity Assay to monitor cytotoxicity in HEK293 cells - 0 hour (AID 1224869). Note: nearly all actives have a fitted effect of over 50% in size. The essentials: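 Each value comes from one timepoint of a single continuous run in which HEK293 cells with CellTox Green were exposed to compound for up to 40 h at 37 C, dye fluorescence rising with cell death.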
The nature of assay [18]: qHTS RealTime-Glo MT Cell Viability Assay in HepG2 cells - 40 hour (AID 1224870). Note: nearly all actives have a fitted effect of over 50% in size. An outline of the steps:
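HepG2 cells mixed with RealTime-Glo MT reagents (NanoLuc plus cell-permeant prosubstrate) were seeded at 600 cells/well, incubated 5 h at 37 C/5% CO2, then pinned with compounds in DMSO; nonlytic luminescence tracked viability during 40 h treatment.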

Assay [19] in a line: qHTS assay to identify small molecule agonists of H2AX (AID 1224845; active = well fitted activation curve with a large enough effect in the signal ratio in the repeat runs, not every such curve was filed as active; the % refers to the signal ratio). The essentials:
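Wild-type CHO-K1 cells plated overnight, then exposed 3 hr at 37C to compounds at 15 concentrations (0.76% DMSO). Lysed, then HTRF anti-pH2AX(S139)-cryptate/anti-H2AX-d2 detection after 24 hr at room temperature; emissions 665 and 620 nm.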

The nature of assay [20]: qHTS RealTime-Glo MT Cell Viability Assay in HEK293 cells - 32 hour (AID 1224868). The essentials:
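Homogeneous bioluminescent viability format in HEK293 cells (600 cells/well). Following 5 h at 37 C/5% CO2, 23 nL compound was pintooled; the signal was measured repeatedly during 40 h incubation.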

Values without a mark were called inactive. Records with an inconclusive call do not appear. The source made the active and inactive calls. Unless noted, calls come from the whole dose curve; as a rule, active = well fitted curve in the direction sought with a large enough effect in the repeat runs; inconclusive = weak or mixed curves; inactive = no such curve, though single readings can be large; an effect the other way counts as inactive or inconclusive.
% is set by controls: 0 for no effect and ±100 for the full control effect.

Sequence of Thyrotropin receptor (Homo sapiens) (P16473 whole entry, looked up): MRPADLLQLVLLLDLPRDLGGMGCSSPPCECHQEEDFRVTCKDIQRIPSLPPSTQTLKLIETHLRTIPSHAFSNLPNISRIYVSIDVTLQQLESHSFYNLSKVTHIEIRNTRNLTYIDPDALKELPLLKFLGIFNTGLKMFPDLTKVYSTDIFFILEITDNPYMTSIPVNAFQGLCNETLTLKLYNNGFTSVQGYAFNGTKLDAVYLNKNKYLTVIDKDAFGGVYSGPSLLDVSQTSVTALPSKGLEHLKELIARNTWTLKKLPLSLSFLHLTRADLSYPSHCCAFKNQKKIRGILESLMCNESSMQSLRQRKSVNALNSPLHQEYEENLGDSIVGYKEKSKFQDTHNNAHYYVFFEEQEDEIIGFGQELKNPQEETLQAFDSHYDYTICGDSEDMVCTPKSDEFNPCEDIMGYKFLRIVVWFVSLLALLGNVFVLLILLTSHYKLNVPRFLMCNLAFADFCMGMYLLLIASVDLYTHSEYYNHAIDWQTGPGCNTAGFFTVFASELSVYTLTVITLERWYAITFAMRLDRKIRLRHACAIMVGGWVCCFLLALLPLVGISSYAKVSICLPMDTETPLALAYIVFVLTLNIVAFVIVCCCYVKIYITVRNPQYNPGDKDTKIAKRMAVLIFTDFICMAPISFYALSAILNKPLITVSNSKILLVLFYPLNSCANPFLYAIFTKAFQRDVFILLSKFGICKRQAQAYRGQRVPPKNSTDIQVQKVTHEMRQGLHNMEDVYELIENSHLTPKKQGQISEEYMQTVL
Sequence of Nuclear receptor subfamily 1 group I member 3 (Homo sapiens) (Q14994 whole entry, looked up): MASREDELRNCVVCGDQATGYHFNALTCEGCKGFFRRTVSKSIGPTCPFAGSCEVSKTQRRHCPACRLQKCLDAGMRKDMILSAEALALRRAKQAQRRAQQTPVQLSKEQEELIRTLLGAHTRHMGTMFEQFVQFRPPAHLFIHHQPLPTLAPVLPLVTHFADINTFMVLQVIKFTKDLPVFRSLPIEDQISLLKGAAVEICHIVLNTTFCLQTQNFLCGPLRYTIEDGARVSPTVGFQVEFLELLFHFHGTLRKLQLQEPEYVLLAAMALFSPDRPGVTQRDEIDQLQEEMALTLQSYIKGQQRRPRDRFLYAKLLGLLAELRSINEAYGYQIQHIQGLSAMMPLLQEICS

In the case of `C=COCC(C)C`, the Potency entry in assay [1], in assay [2], in [3], in assay [4], in assay [5] and in [6] was “inactive” each time. In addition, the Potency result in assay [7], in assay [8], in assay [9], in [10], in assay [11] and in assay [13] was “inactive” throughout. In addition, the Potency result in [14], in [16], in [17] and in assay [18] was “inactive” throughout. For the same molecule, the call in [12] was inactive. The activity change, positive = activation in assay [15] was -0.119%.

Regarding `C[C@@]12CCC[C@H]1[C@@H]1CC[C@H]3C[C@@H](O)CC[C@]3(C)[C@H]1CC2`, the Potency entry in assay [1], in [2], in [3], in assay [4], in assay [5] and in assay [6] was “inactive” throughout. The Potency entry in assay [7], in [8], in assay [9], in assay [11], in [19] and in [13] was “inactive” each time. Further, the Potency result in assay [14], in assay [16], in assay [20] and in assay [17] was “inactive” throughout. In [12], the outcome was inactive. The activity change, positive = activation in [15] is -6.1% [at 42.5 µM].

As for `CCCCCC[C@@H](O)C/C=C\CCCCCCCC(=O)O`, the Potency result in assay [1], in assay [2], in assay [3], in assay [4], in assay [5] and in assay [6] was “inactive” in each case. Moreover, the Potency result in assay [7], in [8], in assay [9], in [11], in assay [19] and in assay [13] was “inactive” in each case. The Potency entry in assay [14], in assay [16], in [20], in [17] and in assay [18] was “inactive” each time. In addition, the outcome in assay [12] was inactive. The activity change, positive = activation in assay [15] is -0.13%.

As for `NC(=O)c1ccncc1`, the Potency result in [1], in assay [2], in assay [3], in assay [4], in [5] and in [6] was “inactive” each time. Besides, the Potency entry in assay [7], in assay [8], in [9], in assay [10], in [11] and in assay [14] was “inactive” throughout. For the same molecule, the Potency result in assay [16], in assay [20], in assay [17] and in assay [18] was “inactive” throughout. Also, in assay [12], the result was inactive. Besides, the activity change, positive = activation in [15] was 6.51%.

For `CC(=O)Nc1ccc(C)cc1C`, the Potency entry in assay [1], in assay [2], in assay [3], in assay [4], in assay [5] and in assay [6] was “inactive” each time. The Potency entry in [7], in assay [8], in [9], in assay [10], in [11] and in [19] was “inactive” in each case. The Potency entry in [13], in assay [14], in [16], in assay [20] and in assay [17] was “inactive” throughout. Also, the outcome in assay [12] was inactive. The activity change, positive = activation in assay [15] was 0.262%.

As to `C/C=C/C=C/C=O`, the Potency entry in assay [1], in [2], in [3], in [4], in assay [5] and in assay [6] was “inactive” in each case. Besides, the Potency entry in [7], in assay [8], in [9], in [19], in assay [14] and in assay [16] was “inactive” each time. The Potency entry in assay [17] and in assay [18] was “inactive” in each case. In assay [11], the Potency is 48.6 µM (active). In addition, the molecule was called inactive in assay [12]. Further, the activity change, positive = activation in [15] was 4.86%.

Take `CC1(C)[C@H](C(=O)O)N2C(=O)C[C@H]2S1(=O)=O`: the Potency result in [1], in assay [2], in assay [3], in assay [4], in assay [5] and in assay [6] was “inactive” in each case. Besides, the Potency result in [7], in [8], in assay [9], in assay [11], in assay [13] and in assay [14] was “inactive” each time. For the same molecule, the Potency entry in [16], in [20], in assay [17] and in assay [18] was “inactive” each time. The outcome in assay [12] was inactive. The activity change, positive = activation in assay [15] is 5.98% [at 42.5 µM].
